Measured values from PubChem BioAssay.
Activity calls are given as the source filed them.

Experiments:
[1] = small molecules captured by biotinylated probe aFSTL3 – biochemical, small-molecule microarray, fluorescence 635/667, stem cell growth factor project, primary screen (AID 1064); conditions: higher = more signal;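 further: measures binding of the biotinylated anti-FSTL3 antibody to printed compounds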
[2] = binders from COS7 lysate, DM2A8 probe, primary screen, torsin A project, cell lysate, small-molecule microarray, fluorescence 635/667 (AID 1065); conditions: higher = more signal, COS7 lysate expressing mutant human TOR1A
[3] = small molecules captured by biotinylated probe aFGF2 – biochemical, small-molecule microarray, fluorescence 635/667, stem cell growth factor project, primary screen (AID 1067); conditions: higher = more signal;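 further: measures binding of biotinylated aFGF2 protein to printed compounds on slides; z-score merges feature fluorescence and signal-to-noise across triplicate slides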
[4] = small molecules captured by biotinylated probe aFGF10 – biochemical, small-molecule microarray, fluorescence 635/667, stem cell growth factor project, primary screen (AID 1071); conditions: higher = more signal;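 further: score merges 667 nm spot intensity and signal to noise from triplicate slides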
[5] = molecular target: Neurogenic locus notch homolog protein 2 (Homo sapiens) (UniProt Q04721); test: small molecules binding Notch2 protein – biochemical, small-molecule microarray, 635 nm fluorescence, stem cell growth factors, primary screen (AID 1073); conditions: higher = more signal
Sequence of Neurogenic locus notch homolog protein 2 (Homo sapiens) (Q04721 whole entry, looked up, canonical isoform): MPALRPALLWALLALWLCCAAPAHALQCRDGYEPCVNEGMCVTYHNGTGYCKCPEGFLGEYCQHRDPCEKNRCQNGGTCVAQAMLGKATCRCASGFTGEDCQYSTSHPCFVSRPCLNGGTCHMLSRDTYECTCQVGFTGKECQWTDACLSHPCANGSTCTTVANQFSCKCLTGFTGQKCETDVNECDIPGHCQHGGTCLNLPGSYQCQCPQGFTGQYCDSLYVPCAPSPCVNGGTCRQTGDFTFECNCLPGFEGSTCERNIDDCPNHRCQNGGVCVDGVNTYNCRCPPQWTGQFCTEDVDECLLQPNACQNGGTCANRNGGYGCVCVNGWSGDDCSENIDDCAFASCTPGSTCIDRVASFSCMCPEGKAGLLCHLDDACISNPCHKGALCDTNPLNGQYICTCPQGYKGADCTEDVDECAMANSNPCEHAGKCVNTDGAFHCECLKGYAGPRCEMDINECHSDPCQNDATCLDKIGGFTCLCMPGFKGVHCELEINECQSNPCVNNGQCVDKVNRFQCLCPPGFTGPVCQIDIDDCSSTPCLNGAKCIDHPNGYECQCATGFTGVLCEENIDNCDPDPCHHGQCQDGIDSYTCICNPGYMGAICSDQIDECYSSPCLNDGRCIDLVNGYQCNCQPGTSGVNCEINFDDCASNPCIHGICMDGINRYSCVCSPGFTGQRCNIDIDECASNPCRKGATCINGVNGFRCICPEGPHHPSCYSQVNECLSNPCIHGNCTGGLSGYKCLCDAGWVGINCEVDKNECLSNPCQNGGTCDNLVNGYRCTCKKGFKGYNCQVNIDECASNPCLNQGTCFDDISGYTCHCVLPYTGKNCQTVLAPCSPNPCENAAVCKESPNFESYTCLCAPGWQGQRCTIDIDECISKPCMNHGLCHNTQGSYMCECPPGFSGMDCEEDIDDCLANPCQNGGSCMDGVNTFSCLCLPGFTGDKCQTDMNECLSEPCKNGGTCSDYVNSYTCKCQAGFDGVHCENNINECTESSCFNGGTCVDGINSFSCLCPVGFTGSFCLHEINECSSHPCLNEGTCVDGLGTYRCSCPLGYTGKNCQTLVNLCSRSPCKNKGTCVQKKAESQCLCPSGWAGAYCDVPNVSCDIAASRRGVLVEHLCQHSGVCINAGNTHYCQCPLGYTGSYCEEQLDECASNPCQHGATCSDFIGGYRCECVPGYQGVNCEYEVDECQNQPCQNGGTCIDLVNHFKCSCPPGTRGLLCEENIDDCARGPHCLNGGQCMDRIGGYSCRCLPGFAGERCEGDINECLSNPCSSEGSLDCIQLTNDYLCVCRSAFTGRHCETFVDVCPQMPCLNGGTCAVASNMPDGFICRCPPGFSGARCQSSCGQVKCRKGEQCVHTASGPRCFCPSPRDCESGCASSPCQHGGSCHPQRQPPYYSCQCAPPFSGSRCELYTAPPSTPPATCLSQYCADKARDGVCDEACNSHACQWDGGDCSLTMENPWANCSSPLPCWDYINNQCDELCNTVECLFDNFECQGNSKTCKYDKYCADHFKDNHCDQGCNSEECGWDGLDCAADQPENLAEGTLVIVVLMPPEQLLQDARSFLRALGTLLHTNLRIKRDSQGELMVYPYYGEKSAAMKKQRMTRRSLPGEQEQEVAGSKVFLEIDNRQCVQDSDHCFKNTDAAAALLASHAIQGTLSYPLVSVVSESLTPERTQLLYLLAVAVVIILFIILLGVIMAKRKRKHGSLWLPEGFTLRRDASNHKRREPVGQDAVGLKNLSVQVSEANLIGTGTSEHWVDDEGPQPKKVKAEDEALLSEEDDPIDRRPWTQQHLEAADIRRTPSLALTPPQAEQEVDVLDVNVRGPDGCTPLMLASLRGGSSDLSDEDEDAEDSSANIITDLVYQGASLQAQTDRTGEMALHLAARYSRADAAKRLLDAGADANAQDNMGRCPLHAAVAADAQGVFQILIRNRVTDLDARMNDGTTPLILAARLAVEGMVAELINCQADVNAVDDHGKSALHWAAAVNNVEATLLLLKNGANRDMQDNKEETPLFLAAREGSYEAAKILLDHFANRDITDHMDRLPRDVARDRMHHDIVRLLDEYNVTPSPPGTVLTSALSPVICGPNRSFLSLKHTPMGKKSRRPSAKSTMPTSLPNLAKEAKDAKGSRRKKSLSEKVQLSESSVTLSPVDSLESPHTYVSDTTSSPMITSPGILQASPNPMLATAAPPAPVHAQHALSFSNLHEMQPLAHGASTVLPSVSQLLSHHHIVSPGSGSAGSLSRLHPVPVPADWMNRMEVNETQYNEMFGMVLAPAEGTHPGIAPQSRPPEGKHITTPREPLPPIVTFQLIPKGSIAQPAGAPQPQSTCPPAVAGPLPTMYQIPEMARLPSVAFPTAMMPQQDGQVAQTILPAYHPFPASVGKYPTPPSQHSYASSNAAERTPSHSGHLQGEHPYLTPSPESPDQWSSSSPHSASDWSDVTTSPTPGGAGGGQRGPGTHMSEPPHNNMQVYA

[6] = molecular target: Pro-neuregulin-1, membrane-bound isoform (Homo sapiens) (UniProt Q02297); test: small molecules binding neuregulin-1 protein – biochemical, small-molecule microarray, fluorescence 635/667, psychiatric disease protein project, primary screen (AID 1075); conditions: NRG1 binding, 635 nm fluorescence, higher = more signal;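 further: score combines 667 nm spot fluorescence with signal to noise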
[7] = tested on: Neuregulin-1 EGF-like domain; test: small molecules binding NRG1 EGF domain – biochemical, small-molecule microarray, 635 nm fluorescence, primary screen (AID 1081); conditions: higher = more signal;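 further: binding of the protein to compounds printed on small-molecule microarray slides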
[8] = FRG1 expression reporter modulators in myotubes – cell-based, C2C12 myotubes, firefly/Renilla luciferase, luminescence, FRG1 inhibition for FSHD, primary screen (AID 1084); conditions: FRG1 promoter luciferase, higher = more signal, called active from +8 up or from −8 down
[9] = small molecules captured by biotinylated probe aFST – biochemical, small-molecule microarray, fluorescence 635/667, stem cell growth factor project, primary screen (AID 1086); conditions: higher = more signal;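 further: score merges 667 nm fluorescence with signal-to-noise of each printed compound spot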
[10] = binders of probe aHhip on microarray, primary screen, stem cell growth factor project, biochemical, small-molecule microarray, fluorescence 635/667 (AID 1087); conditions: higher = more signal;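 further: score merges spot fluorescence at 667nm with spot signal to noise ratio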
[11] = tested on: PRMT1 (protein arginine N-methyltransferase 1); test: small molecules binding arginine methyltransferase PRMT1 – biochemical, small-molecule microarray, 635 nm fluorescence, primary screen (AID 1088); conditions: higher = more signal;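 further: binding of Prmt1 protein to compounds spotted on small-molecule microarray slides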
[12] = growth effects on S. cerevisiae YJM789 – YJM789 clinical isolate, OD600, 24 h, basal, primary screen (AID 1089); conditions: higher = more signal, called active from +8 up or from −8 down;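 further: growth of clinical yeast isolate S. cerevisiae YJM 789 seeded 1000 cells per well; test concentration not given here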
[13] = S. pombe growth modifiers, basal conditions – strain 972, OD600, 24 h, no modulator, primary screen (AID 1090);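 further: basal condition with compound alone and no growth modifier present; test concentration not given here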; conditions: S. pombe 972 growth, higher = more signal, called active from +8 up or from −8 down
[14] = budding yeast growth modifiers under rapamycin – strain BY4716, OD600, 96 h, primary screen (AID 1091); further: test concentration not given here; conditions: S. cerevisiae BY4716 + rapamycin, higher = more signal, called active from +8 up or from −8 down
[15] = molecular target: Torsin-1A-interacting protein 2 (Homo sapiens) (UniProt Q8NFQ8); test: small molecules binding lysate-expressed LULL1 – cell lysate, human LULL1 lysate, 635/667 nm fluorescence, primary screen (AID 1092); conditions: small-molecule microarray, hLULL1 lysate binding, 635 nm fluorescence; higher = more signal;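 further: probe is lysate of COS7 cells overexpressing human LULL1; score merges per-feature 667 nm fluorescence with signal-to-noise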
[16] = optical density change of DRC41 E. coli – strain DRC41, OD650, 24 h, E. coli filamentation project, primary screen (AID 1093);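 further: MC1000 strain lacking acrAB efflux and sulA so SOS filamentation is blocked; test concentration not given here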; conditions: E. coli DRC41 growth, higher = more signal, called active from +8 up or from −8 down
[17] = probe aLefty2 binding to arrayed compounds – biochemical, biotinylated probe, 635/667 nm fluorescence, primary screen (AID 1094); conditions: small-molecule microarray, higher = more signal;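 further: score merges spot fluorescence near 667 nm with spot signal-to-noise ratio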
[18] = tested on: Noggin (protein binding on small-molecule microarray); test: small molecules binding Noggin protein – biochemical, 635/667 nm fluorescence, primary screen (AID 1095); conditions: 635 nm fluorescence, higher = more signal;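 further: score merges 667 nm feature fluorescence with signal to noise over triplicate slides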
[19] = molecular target: Neurogenic locus notch homolog protein 3 (Homo sapiens) (UniProt Q9UM47); test: small molecules binding NOTCH3 protein – biochemical, 635/667 nm fluorescence, primary screen (AID 1096); conditions: small-molecule microarray, 635 nm fluorescence, higher = more signal
Sequence of Neurogenic locus notch homolog protein 3 (Homo sapiens) (Q9UM47 whole entry, looked up): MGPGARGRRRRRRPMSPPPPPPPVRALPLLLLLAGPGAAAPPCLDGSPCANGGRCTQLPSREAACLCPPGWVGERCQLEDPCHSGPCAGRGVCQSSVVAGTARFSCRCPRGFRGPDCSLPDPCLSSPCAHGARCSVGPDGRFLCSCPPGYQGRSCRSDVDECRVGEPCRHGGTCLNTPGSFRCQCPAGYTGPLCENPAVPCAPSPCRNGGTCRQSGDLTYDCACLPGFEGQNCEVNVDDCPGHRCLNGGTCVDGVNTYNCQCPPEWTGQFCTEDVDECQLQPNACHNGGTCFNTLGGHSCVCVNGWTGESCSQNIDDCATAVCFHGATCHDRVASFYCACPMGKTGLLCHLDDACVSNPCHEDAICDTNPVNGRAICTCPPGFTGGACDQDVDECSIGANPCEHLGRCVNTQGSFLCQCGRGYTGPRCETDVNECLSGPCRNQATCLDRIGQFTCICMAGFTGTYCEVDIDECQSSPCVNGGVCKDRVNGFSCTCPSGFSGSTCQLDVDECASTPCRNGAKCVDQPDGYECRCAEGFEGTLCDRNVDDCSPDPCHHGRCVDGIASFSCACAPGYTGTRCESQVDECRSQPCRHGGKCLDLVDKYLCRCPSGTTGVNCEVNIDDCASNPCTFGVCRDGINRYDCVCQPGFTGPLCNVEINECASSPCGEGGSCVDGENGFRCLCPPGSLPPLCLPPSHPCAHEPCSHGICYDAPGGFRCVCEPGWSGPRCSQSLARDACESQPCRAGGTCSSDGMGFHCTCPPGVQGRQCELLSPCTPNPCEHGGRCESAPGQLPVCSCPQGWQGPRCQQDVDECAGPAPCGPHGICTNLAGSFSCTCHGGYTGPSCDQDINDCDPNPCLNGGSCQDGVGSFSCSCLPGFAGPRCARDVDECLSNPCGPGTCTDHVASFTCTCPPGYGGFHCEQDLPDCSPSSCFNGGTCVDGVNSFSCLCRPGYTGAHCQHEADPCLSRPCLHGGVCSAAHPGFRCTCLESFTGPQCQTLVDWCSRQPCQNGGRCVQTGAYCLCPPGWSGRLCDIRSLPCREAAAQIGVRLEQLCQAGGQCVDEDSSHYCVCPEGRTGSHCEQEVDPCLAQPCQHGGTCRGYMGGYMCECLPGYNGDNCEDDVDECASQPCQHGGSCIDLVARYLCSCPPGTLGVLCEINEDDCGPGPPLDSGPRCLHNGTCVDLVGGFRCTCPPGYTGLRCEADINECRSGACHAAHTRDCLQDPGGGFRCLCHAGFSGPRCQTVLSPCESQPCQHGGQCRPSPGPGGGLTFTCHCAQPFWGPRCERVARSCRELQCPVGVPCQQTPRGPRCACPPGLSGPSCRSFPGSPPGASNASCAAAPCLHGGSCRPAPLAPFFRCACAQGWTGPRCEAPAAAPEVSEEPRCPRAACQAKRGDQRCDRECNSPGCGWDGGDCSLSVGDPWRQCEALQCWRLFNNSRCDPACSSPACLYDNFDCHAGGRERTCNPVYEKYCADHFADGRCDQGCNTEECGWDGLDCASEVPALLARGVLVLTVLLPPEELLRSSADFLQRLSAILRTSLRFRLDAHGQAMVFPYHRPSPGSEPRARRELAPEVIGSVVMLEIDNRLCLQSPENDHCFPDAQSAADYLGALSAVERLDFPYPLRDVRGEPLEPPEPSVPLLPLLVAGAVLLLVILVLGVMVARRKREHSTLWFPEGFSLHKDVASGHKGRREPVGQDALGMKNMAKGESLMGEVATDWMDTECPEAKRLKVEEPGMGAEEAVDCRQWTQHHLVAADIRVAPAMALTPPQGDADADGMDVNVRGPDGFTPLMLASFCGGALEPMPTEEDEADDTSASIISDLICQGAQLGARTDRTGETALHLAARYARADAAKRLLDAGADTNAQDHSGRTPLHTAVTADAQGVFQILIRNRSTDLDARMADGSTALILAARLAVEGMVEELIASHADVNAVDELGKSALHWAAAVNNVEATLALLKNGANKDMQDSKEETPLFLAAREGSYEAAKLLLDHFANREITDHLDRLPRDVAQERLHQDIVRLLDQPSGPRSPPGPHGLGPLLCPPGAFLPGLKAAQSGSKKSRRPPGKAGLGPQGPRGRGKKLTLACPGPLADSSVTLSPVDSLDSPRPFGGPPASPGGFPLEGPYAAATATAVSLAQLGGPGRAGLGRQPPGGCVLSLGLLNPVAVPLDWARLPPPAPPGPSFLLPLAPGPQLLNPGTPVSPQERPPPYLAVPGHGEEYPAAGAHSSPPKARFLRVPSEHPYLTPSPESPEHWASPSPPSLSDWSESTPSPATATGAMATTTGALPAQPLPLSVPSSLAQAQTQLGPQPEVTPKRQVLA

[20] = probe aEGFR binding to arrayed compounds – biochemical, biotinylated probe, 635/667 nm fluorescence, primary screen (AID 1097); conditions: small-molecule microarray, higher = more signal;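 further: probe is a biotinylated anti-EGFR antibody binding compounds printed on slides; score combines fluorescence near 667 nm and signal to noise of each spot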

CCOC(=O)C[C@H]1[C@H](OC(=O)c2cc3ccccc3oc2=O)[C@@H](NC(=O)C2CCCCC2)c2cc(OCCCO)ccc2N1C(=O)c1ccccc1
composite z-score [1]: -0.565 | composite z-score [2]: 0.0071 | composite z-score [3]: -0.121 | composite z-score [4]: 0.642 | composite z-score [5]: 1.29 | composite z-score [6]: 0.0246 | composite z-score [7]: 0.863 | z-score [8]: 0.0161 (inactive) | composite z-score [9]: 0.564 | composite z-score [10]: -0.0618 | composite z-score [11]: 0.633 | z-score [12]: -0.415 (inactive) | z-score [13]: -0.894 (inactive) | z-score [14]: -0.0843 (inactive) | composite z-score [15]: 1.45 | z-score [16]: 2.03 (inactive) | composite z-score [17]: -0.0668 | composite z-score [18]: 0.844 | composite z-score [19]: 0.615 | composite z-score [20]: 0.25

NCCCCCNC(=O)[C@@H]1C[C@@H]2C(=O)N[C@@H](Cc3ccccc3)C(=O)N2[C@@H]1c1cccc(OCCO)c1
composite z-score [1]: 0.185 | composite z-score [2]: 0.291 | composite z-score [3]: -0.107 | composite z-score [4]: 0.106 | composite z-score [5]: 0.514 | composite z-score [6]: 1.32 | composite z-score [7]: 1.08 | z-score [8]: 1.39 (inactive) | composite z-score [9]: -0.122 | composite z-score [10]: -0.0645 | composite z-score [11]: 0.715 | z-score [12]: 0.653 (inactive) | z-score [13]: -0.175 (inactive) | z-score [14]: 0.68 (inactive) | composite z-score [15]: 1.8 | z-score [16]: -0.47 (inactive) | composite z-score [17]: -0.0075 | composite z-score [18]: 0.363 | composite z-score [19]: -0.448 | composite z-score [20]: -0.218

COc1ccc(C(=O)O[C@H]2CC[C@]3(C)C4=C(CCC3C2(C)C)[C@]2(C)CC[C@H]([C@H](C)CCCC(C)C)[C@@]2(C)CC4)cc1 (stereo not given in full)
composite z-score [1]: -0.581 | composite z-score [2]: 0.191 | composite z-score [3]: -0.128 | composite z-score [4]: 0.338 | composite z-score [5]: 0.611 | composite z-score [6]: 0.133 | composite z-score [7]: 0.456 | z-score [8]: -1.16 (inactive) | composite z-score [9]: 0.18 | composite z-score [10]: 0.0749 | composite z-score [11]: 0.193 | z-score [12]: -0.292 (inactive) | z-score [13]: -1.52 (inactive) | z-score [14]: -0.262 (inactive) | composite z-score [15]: -0.445 | z-score [16]: 1.71 (inactive) | composite z-score [17]: -0.0561 | composite z-score [18]: 0.546 | composite z-score [19]: 0.947 | composite z-score [20]: -0.0828

COC(=O)[C@@]1(Cc2ccc(F)cc2)[C@H]2c3cc(C(=O)N(C)C)n(Cc4nc5ccccc5[nH]4)c3C[C@H]2CN1C(=O)c1ccccc1
composite z-score [1]: 0.258 | composite z-score [2]: -1.35 | composite z-score [3]: 0.349 | composite z-score [4]: 0.841 | composite z-score [5]: 1.66 | composite z-score [6]: 2.13 | composite z-score [7]: 1.13 | z-score [8]: -0.169 (inactive) | composite z-score [9]: 1.36 | composite z-score [10]: -0.139 | composite z-score [11]: 0.173 | z-score [12]: 0.37 (inactive) | z-score [13]: 0.821 (inactive) | z-score [14]: -0.444 (inactive) | composite z-score [15]: 3.36 | z-score [16]: -0.373 (inactive) | composite z-score [17]: 0.341 | composite z-score [18]: -0.138 | composite z-score [19]: 1.08 | composite z-score [20]: 0.191

CC(=O)N1Cc2ccccc2C[C@@]2(COC(c3ccc(OCCCO)cc3)=N2)C1=O
composite z-score [1]: 1.54 | composite z-score [2]: 0.842 | composite z-score [3]: 0.235 | composite z-score [4]: 0.51 | composite z-score [5]: 1.18 | composite z-score [6]: 1.4 | composite z-score [7]: 1.07 | z-score [8]: -0.41 (inactive) | composite z-score [9]: 1.83 | composite z-score [10]: -0.21 | composite z-score [11]: 1.55 | z-score [12]: -3.98 (inactive) | z-score [13]: -0.737 (inactive) | z-score [14]: -0.965 (inactive) | composite z-score [15]: 2.25 | z-score [16]: 1.81 (inactive) | composite z-score [17]: 0.518 | composite z-score [18]: 0.515 | composite z-score [19]: 1.03 | composite z-score [20]: 0.119

COCCOC(=O)N1C(=O)[C@@]2(c3cc(C#CC4=CCCCC4)ccc31)[C@H](C(=O)Nc1nc3ccccc3s1)[C@H]1C(=O)O[C@H](c3ccccc3)[C@H](c3ccccc3)N1[C@@H]2c1ccccc1OCCO
composite z-score [1]: 0.346 | composite z-score [2]: 0.189 | composite z-score [3]: 0.0871 | composite z-score [4]: 0.77 | composite z-score [5]: 1.49 | composite z-score [6]: 1.15 | composite z-score [7]: 1.08 | z-score [8]: 1.29 (inactive) | composite z-score [9]: 0.965 | composite z-score [10]: 0.463 | composite z-score [11]: 1.55 | z-score [12]: 1.25 (inactive) | z-score [13]: 0.812 (inactive) | z-score [14]: 3.25 (inactive) | composite z-score [15]: 2.15 | z-score [16]: 0.859 (inactive) | composite z-score [17]: 0.255 | composite z-score [18]: 0.883 | composite z-score [19]: 1.07 | composite z-score [20]: 0.411

COC(=O)C=C(CC(O)c1cccc(Cl)c1)OC (stereo not given)
composite z-score [1]: 1.55 | composite z-score [2]: 0.172 | composite z-score [3]: 0.54 | composite z-score [4]: 0.0631 | composite z-score [5]: -0.0372 | composite z-score [6]: 1.76 | composite z-score [7]: 1.21 | z-score [8]: -4.2 (inactive) | composite z-score [9]: 1.65 | composite z-score [10]: -0.0879 | composite z-score [11]: 0.0922 | z-score [12]: -4.19 (inactive) | z-score [13]: -10.8 (active) | z-score [14]: -1.02 (inactive) | composite z-score [15]: 2.4 | z-score [16]: 0.0753 (inactive) | composite z-score [17]: 1.06 | composite z-score [18]: -0.309 | composite z-score [19]: -0.547 | composite z-score [20]: 0.115

C=CC[C@@]1(C(=O)N(C)C)N=C(c2ccc(OCCCO)cc2)O[C@@H]1c1ccccc1N=[N+]=[N-]
composite z-score [1]: 1.12 | composite z-score [2]: 1.72 | composite z-score [3]: 0.0732 | composite z-score [4]: 0.622 | composite z-score [5]: 0.984 | composite z-score [6]: 1.52 | composite z-score [7]: 1.29 | z-score [8]: 2.35 (inactive) | composite z-score [9]: 1.21 | composite z-score [10]: 0.011 | composite z-score [11]: 1.55 | z-score [12]: -0.431 (inactive) | z-score [13]: -0.0481 (inactive) | z-score [14]: -0.0865 (inactive) | composite z-score [15]: 3.57 | z-score [16]: 0.724 (inactive) | composite z-score [17]: 0.193 | composite z-score [18]: 1.07 | composite z-score [19]: 1.06 | composite z-score [20]: 0.276

CC(C)(C)OC(=O)CC[C@@]1(C(=O)NCCN2CCOCC2)N=C(c2ccc(OCCCO)cc2)O[C@@H]1c1ccccc1N=[N+]=[N-]
composite z-score [1]: 0.793 | composite z-score [2]: 0.122 | composite z-score [3]: 0.0789 | composite z-score [4]: 1.01 | composite z-score [5]: 1.49 | composite z-score [6]: 1.56 | composite z-score [7]: 1.32 | z-score [8]: 4.07 (inactive) | composite z-score [9]: 1.67 | composite z-score [10]: 0.232 | composite z-score [11]: 1.45 | z-score [12]: -0.174 (inactive) | z-score [13]: -0.182 (inactive) | z-score [14]: -0.336 (inactive) | composite z-score [15]: 3.09 | z-score [16]: -0.115 (inactive) | composite z-score [17]: 0.591 | composite z-score [18]: -0.0404 | composite z-score [19]: 1.11 | composite z-score [20]: 0.171

C=C(CCCC)C(=O)CC[C@@H](OC(=O)c1cccnc1)c1ccc(CO)o1
composite z-score [1]: -0.45 | composite z-score [2]: 0.0802 | composite z-score [3]: -0.008 | composite z-score [4]: 0.601 | composite z-score [5]: 0.88 | composite z-score [6]: 1.05 | composite z-score [7]: 1.07 | z-score [8]: -0.434 (inactive) | composite z-score [9]: 0.391 | composite z-score [10]: 0.122 | composite z-score [11]: 1.55 | z-score [12]: 0.544 (inactive) | z-score [13]: 0.115 (inactive) | z-score [14]: 0.275 (inactive) | composite z-score [15]: 1.45 | z-score [16]: -0.211 (inactive) | composite z-score [17]: -0.105 | composite z-score [18]: 1.61 | composite z-score [19]: 1.12 | composite z-score [20]: 0.021
